Consider 16 molecules from ChEMBL document CHEMBL1961873, “Compounds: GSK PKIS; Assays: Nanosyn kinase panel” (2012).

Assay [1] has as its target Calcium/calmodulin-dependent protein kinase type II subunit alpha (Homo sapiens) (UniProt Q9UQM7). To be noted: at 1 µM.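 Further: reported value is a mean percent inhibition of CAMK2A.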
Assay [2] has as its target Calcium/calmodulin-dependent protein kinase type II subunit delta (Homo sapiens) (UniProt Q13557). To be noted: at 0.1 µM.
For assay [3] the target is unchanged. To be noted: at 1 µM.
Assay [4] addresses T1, Calcium/calmodulin-dependent protein kinase type IV (Homo sapiens) (UniProt Q16566).
T1 sequence (whole entry): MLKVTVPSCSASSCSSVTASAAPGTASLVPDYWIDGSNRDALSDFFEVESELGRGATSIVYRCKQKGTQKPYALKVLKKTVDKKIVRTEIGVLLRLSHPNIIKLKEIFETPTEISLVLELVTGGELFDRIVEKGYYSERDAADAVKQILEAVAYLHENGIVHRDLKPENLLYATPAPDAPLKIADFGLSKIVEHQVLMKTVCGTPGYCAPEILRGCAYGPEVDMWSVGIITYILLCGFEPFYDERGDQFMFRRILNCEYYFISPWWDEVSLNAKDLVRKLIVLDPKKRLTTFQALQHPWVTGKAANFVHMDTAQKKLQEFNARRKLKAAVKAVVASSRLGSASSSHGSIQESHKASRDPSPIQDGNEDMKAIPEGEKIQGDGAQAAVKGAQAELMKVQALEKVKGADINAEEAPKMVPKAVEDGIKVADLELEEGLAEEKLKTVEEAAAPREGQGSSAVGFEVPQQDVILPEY
To be noted: at 0.1 µM.

The target in assay [5] is T1, Calcium/calmodulin-dependent protein kinase type IV (Homo sapiens). To be noted: at 1 µM.
The target of assay [6] is T2, Serine/threonine-protein kinase Chk1 (Homo sapiens) (UniProt O14757).
T2 sequence (whole entry): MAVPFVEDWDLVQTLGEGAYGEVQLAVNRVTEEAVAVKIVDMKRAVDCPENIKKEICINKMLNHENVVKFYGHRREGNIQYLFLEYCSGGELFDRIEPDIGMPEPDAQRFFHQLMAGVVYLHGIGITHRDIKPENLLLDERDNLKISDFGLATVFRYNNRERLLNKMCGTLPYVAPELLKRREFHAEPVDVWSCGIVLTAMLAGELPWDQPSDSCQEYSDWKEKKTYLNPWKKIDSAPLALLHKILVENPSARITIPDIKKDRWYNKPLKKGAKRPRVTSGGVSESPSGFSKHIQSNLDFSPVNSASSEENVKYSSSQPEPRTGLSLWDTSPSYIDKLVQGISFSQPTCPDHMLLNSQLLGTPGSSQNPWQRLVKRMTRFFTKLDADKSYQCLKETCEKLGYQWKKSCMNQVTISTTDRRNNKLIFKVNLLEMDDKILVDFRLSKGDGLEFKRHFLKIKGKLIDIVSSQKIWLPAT
To be noted: at 0.1 µM.

The target in assay [7] is T2, Serine/threonine-protein kinase Chk1 (Homo sapiens). To be noted: at 1 µM.
For assay [8], the target named is Serine/threonine-protein kinase Chk2 (Homo sapiens) (UniProt O96017). To be noted: at 0.1 µM.
Chain of Serine/threonine-protein kinase Chk2 (Homo sapiens) (O96017 whole entry): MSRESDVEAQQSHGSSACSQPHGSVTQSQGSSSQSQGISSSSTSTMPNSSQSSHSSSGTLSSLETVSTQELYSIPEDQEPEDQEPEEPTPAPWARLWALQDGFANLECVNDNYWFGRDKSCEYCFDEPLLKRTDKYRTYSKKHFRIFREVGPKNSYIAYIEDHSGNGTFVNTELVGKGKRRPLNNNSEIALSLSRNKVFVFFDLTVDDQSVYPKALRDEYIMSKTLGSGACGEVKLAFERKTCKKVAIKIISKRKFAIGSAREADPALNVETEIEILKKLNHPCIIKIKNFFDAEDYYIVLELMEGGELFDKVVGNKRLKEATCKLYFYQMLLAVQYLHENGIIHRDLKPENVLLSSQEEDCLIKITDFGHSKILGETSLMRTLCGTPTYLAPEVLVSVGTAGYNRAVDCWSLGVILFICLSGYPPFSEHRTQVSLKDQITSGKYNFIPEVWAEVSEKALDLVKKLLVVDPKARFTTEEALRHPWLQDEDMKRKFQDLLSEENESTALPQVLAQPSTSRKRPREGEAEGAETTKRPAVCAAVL
Assay [9] shares this target. As to conditions: at 1 µM.
Assay [10] addresses Death-associated protein kinase 1 (Homo sapiens) (UniProt P53355). As to conditions: at 0.1 µM.

Values joined by “and” are separate entries in the source; they are usually repeats but may differ in a detail not shown here. Identical values can stand only once.

Chain of Death-associated protein kinase 1 (Homo sapiens) (P53355 whole entry, looked up): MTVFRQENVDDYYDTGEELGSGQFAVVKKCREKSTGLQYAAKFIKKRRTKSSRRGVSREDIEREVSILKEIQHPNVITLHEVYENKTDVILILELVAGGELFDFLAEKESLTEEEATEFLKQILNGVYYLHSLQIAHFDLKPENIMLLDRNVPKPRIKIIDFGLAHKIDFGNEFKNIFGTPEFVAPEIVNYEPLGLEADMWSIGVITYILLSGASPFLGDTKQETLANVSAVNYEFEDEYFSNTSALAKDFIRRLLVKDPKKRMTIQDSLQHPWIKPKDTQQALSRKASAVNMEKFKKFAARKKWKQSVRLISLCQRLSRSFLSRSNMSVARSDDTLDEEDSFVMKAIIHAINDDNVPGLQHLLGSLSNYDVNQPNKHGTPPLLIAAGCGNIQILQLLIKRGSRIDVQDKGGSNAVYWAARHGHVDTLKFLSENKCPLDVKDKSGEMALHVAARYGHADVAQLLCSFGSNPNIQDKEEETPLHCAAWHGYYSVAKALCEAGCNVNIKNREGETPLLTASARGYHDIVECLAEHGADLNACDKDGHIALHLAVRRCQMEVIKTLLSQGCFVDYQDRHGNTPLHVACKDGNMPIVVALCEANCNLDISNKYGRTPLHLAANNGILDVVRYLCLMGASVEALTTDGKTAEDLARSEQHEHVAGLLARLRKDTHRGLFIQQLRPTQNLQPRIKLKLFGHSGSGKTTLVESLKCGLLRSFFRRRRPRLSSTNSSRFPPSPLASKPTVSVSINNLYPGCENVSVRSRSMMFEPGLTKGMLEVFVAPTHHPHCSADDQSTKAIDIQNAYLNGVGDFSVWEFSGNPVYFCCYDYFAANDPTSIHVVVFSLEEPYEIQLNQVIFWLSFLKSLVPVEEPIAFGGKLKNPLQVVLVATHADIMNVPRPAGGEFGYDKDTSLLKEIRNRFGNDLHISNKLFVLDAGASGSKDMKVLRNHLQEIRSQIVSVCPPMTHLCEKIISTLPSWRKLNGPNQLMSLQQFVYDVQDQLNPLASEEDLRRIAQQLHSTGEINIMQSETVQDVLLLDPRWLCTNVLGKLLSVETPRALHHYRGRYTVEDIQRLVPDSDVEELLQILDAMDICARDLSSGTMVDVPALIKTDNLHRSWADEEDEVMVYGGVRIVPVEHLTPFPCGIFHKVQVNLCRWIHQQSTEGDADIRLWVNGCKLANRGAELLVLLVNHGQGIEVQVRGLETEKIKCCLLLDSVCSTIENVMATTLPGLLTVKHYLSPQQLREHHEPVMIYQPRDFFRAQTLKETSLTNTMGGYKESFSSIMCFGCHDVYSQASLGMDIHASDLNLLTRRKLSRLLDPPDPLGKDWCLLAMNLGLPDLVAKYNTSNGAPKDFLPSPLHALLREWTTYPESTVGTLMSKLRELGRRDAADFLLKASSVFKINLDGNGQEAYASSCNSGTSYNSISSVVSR
Chain of Calcium/calmodulin-dependent protein kinase type II subunit alpha (Homo sapiens) (Q9UQM7 whole entry): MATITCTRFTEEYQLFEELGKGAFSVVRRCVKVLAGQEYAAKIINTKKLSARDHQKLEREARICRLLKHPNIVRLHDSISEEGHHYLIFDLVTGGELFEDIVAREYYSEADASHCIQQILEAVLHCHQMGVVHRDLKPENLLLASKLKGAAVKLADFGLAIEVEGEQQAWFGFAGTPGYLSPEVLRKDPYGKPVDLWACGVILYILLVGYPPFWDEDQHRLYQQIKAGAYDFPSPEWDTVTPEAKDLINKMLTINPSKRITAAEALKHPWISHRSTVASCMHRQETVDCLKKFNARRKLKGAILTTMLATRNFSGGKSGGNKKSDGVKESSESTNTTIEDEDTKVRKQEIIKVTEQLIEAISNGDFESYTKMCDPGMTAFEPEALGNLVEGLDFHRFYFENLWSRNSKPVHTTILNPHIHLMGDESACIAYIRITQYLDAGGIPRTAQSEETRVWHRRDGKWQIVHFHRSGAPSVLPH
Chain of Calcium/calmodulin-dependent protein kinase type II subunit delta (Homo sapiens) (Q13557 whole entry): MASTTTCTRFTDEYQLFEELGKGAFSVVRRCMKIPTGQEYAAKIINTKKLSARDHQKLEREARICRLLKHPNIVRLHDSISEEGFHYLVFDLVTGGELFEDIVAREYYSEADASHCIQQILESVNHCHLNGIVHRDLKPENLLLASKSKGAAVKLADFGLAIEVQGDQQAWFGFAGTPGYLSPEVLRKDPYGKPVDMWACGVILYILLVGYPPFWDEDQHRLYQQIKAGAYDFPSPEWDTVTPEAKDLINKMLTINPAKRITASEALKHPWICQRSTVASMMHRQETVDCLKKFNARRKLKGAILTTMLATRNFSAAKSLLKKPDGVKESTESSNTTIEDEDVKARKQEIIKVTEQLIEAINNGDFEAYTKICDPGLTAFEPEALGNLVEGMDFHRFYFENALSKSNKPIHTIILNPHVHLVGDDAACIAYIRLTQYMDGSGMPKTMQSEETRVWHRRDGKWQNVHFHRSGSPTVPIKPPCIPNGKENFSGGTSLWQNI

As to `CNC(=O)c1ncccc1Nc1nc(Nc2cc3c(cc2OC)CCCN3C(=O)CN(C)C)nc2[nH]ccc12`, the inhibition (commonly the change of the read-out against control, counted positive when it falls) in assay [1] came out at 5.55%; in assay [2] it was 4.46%; in [3], 8.21%; in assay [4], 0.87%; in assay [5] it was 5.93%; in [6], 3.13%. Further, the inhibition in assay [7] was found to be 4.54%; in assay [8], 3.89%; in [9], 11.9%; in [10], 4.3%.
Turning to `CN(c1ccc(NC(=O)NCCN2CCOCC2)cc1)c1ccnc(Nc2ccc(CS(C)(=O)=O)cc2)n1`, the inhibition in assay [1] is 1.11%; in [2], 1.06%; in assay [3], 3.97%; in assay [4], -3.18%; in [5], -5.39%; in assay [6] it was 4.02%. In addition, the inhibition stood at 3.14% in assay [7], 2.01% in [8], 6.85% in assay [9] and 4.05% in [10].
Turning to `c1ccc(-c2n[nH]cc2-c2ccnc(-c3ccc(OCCn4ccnc4)cc3)c2)nc1`, the inhibition in assay [1] is -1.38%; in assay [2] it was -0.35%; in assay [3] it was 0.74%; in assay [4], 0.1%; in assay [5], -0.86%; in assay [6], -5.5%. In addition, the inhibition was -4.71% in [7], -3.83% in assay [8], -2.77% in assay [9] and -7.91% in [10].
In the case of `COc1cccc(-n2ncc3c(N/N=C/c4ccc(C(=O)NCCN(C)C)cc4)ncnc32)c1`, the inhibition in assay [1] came out at 10.4%; in [2] it was 8.19%; in [3], 36.1%; in assay [4], 0.48%; in assay [5], 1.87%; in assay [6], 2.47%. Further, the inhibition in [7] was 5.69%; in assay [8] it was 0.95%; in assay [9], 3.14%; in assay [10], 3.46%.
As for `COc1c(C(N)=O)cc(-c2ccc(Cl)cc2)cc1-c1ccc(S(N)(=O)=O)cc1`, the inhibition in [1] is 6.07%; in assay [2], 4.78%; in assay [3] it was 8.49%; in [4], -0.13%; in assay [5], 3.77%; in assay [6], -0.02%. Further, the inhibition in assay [7] was 1.33%; in [8] it was 5.72%; in [9], 10.5%; in assay [10], 1.52%.
Regarding `Cc1cc(O)cc(C)c1/C=C/c1cncc(C(N)=O)c1`, the inhibition in assay [1] was 2.76%; in [2], 2.47%; in assay [3], 6.44%; in assay [4], 0.89%; in [5], 1.57%; in assay [6], 2.8%. The inhibition in assay [7] is 0.66%; in assay [8], 0.67%; in assay [9] it was 4%; in assay [10], 1.68%.
Regarding `Cc1ccc(-c2cc3c(NC(=O)C4CC4)ncnc3o2)cc1`, the inhibition in assay [1] was 4.25%; in assay [2] it was 3.37%; in [3], 3.7%; in assay [4] it was -0.74%; in [5] it was 30.3%; in [6], -0.37%. Moreover, the inhibition in [7] came out at 3.47%; in [8], 2.56%; in assay [9], 5.07%; in assay [10], 3.63%.
Regarding `CS(=O)(=O)CCNCc1ccc(-c2ccc3ncnc(Nc4ccc(OCc5ccccc5)cc4)c3c2)o1`, the inhibition is -1% in assay [1]; 2.72% in assay [2]; 1.68% in [3]; 2.07% in assay [4]; -0.36% in assay [5]; -1.5% in assay [6]. For the same molecule, the inhibition in assay [7] stood at 0.28%; in assay [8], 3.41%; in assay [9] it was 12.9%; in assay [10], 3.08%.
As to `COc1cc(N2CCN(C(C)C)CC2)ccc1Nc1nc(Nc2cccc(F)c2C(=O)O)c2cc[nH]c2n1`, the inhibition in assay [1] was 4.14%; in assay [2] it was 3.26%; in assay [3], 6.33%; in assay [4], -2.13%; in [5], -1.74%; in assay [6], 1.97%. In addition, the inhibition is 6.1% in [7], 4.99% in assay [8], 26.3% in assay [9] and 3.88% in [10].
Take `CS(=O)(=O)CCNCc1ccoc1-c1ccc2ncnc(Nc3ccc(OCc4ccccc4)cc3)c2c1`: the inhibition was 0.09% in [1]; 0.18% in assay [2]; -0.44% in assay [3]; -0.43% in assay [4]; -1.35% in assay [5]; 0.86% in assay [6]. In addition, the inhibition in assay [7] is -2.73%; in assay [8] it was 1.56%; in [9] it was 8.55%; in assay [10] it was -0.21%.
For the molecule `COc1ccc2ncn(-c3cc(O[C@H](C)c4ccccc4C(F)(F)F)c(C(N)=O)s3)c2c1`, the inhibition was 0.95% in assay [1]; -0.5% in [2]; 5.44% in [3]; 1.4% in assay [4]; 3.11% in [5]; 1.46% in assay [6]. Besides, the inhibition in [7] is 0.47%; in assay [8], -1.28%; in [9], -0.25%; in assay [10], -0.67%.
As for `CN1CCC(C(=O)Nc2n[nH]c3nc(-c4ccc(O)cc4)c(Br)cc23)CC1`, the inhibition in assay [1] was 5.88% and 4.76%; in assay [2] it was 3.23% and 2.76%; in [3], 12.3% and 11.1%; in [4], -1.13% and 0.82%; in assay [5], -1.76% and 1.46%; in [6], 0.73% and 0.68%. In addition, the inhibition in [7] was 5.31% and 2.46%; in assay [8], 3.5% and 1.61%; in assay [9], 5.98% and 3.76%; in assay [10], 2.41% and 2.49%.
Consider `CNC(=O)c1sc(-n2cnc3cc(OC)c(OC)cc32)cc1OCc1ccccc1C(F)(F)F`, for which the inhibition in assay [1] was -0.49%; in assay [2], 3.02%; in assay [3] it was 0.51%; in assay [4], 0.67%; in [5], -0.52%; in [6] it was 2.9%. The inhibition in assay [7] stood at 3.46%; in [8] it was 2.9%; in [9], 2.7%; in assay [10] it was 5.53%.
In the case of `CCOc1ccc2c(-c3ccnc(Nc4cc(OC)cc(C(F)(F)F)c4)n3)cnn2n1`, the inhibition in assay [1] is -0.03%; in [2], 0.7%; in [3] it was 1.42%; in assay [4], 1.18%; in assay [5] it was -0.28%; in assay [6], 3.19%. Further, the inhibition in assay [7] is 1.38%; in assay [8], -0.97%; in [9] it was 0.04%; in [10], 0.8%.
Take `COc1cc(Nc2ncc(-c3ccccc3)o2)cc(OC)c1`: the inhibition in assay [1] is 1.52%; in assay [2], 3.94%; in [3], 7.34%; in [4], -1.03%; in [5], -1.65%; in [6], 1.69%. The inhibition is 0.7% in assay [7], 4.6% in assay [8], 5.38% in [9] and 2.51% in [10].
As to `NS(=O)(=O)c1ccc(N/N=C2\C(=O)Nc3ccc(C(=O)NCc4ccncc4)cc32)cc1`, the inhibition in [1] is 5.1%; in [2], 3.39%; in assay [3], 11.8%; in assay [4] it was -2.17%; in [5] it was -4.16%; in assay [6], 2.58%. Besides, the inhibition in assay [7] is 11.1%; in assay [8], 4.18%; in [9] it was 19.2%; in assay [10], 4.72%.
